The text below walks through data of PubChem BioAssay AID504607 (Sanford-Burnham Center for Chemical Genomics, 2011).

Molecules are shown by their SMILES. About 4,800 (77%) of roughly 6,200 compounds were called active. So high a share suggests a set chosen from earlier hits. A selection follows. A number with no mark means an inactive call.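 Rule for the calls: active = mean inhibition at 8 µM reaching about 37%, which flags the compound as non-specific (limit read from the data); inactive = the rest.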

What is called inhibition is the drop in the measured response relative to a control, in per cent.

The nature of this experiment: full-length luciferase signal inhibition, confirmation, counter-screen for Mdm2/MdmX interaction inhibitor project, cell-based, single concentration, SaOS-2 (AID 504607).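 Note: p53-null SaOS-2 cells with luciferase driven by a doxycycline-inducible promoter; compound on cells about two nights before reading with doxycycline added after day one.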 The conditions noted are these: SaOS-2 full-length luciferase counterscreen, luminescence; at 8 µM; hits give high values. A general note: The purpose of a counterscreen is to sort out artefacts and off-target activity.
As to `N/C(=N\OC(=O)c1ccc2c(c1)OCO2)c1ccc(Br)cc1`, the inhibition was 137% (active).
On to `Cc1ccc(-c2cn3cc(C)ccc3n2)cc1`, for which the inhibition was 29%.
`Cc1c(/C=N\NC(=O)c2cc3ccccc3o2)c2ccccc2n1C`: the inhibition is 61.8% (active).
As for `CCCCCCCCn1c2c(c(=N)c3c1CCC3)CCCC2`, the figure is 22%.
The figure for `Cc1cc(CNC(=O)c2cccc([N+](=O)[O-])c2)c2ccccc2n1` is 41.5% (active); for `CN(c1ccccc1)S(=O)(=O)c1cc(C(=O)N2CCN(c3ncccn3)CC2)ccc1Cl` it is 83.9% (active); for `O=C(CSc1nc2ccccc2c(=O)[nH]1)Nc1nc(-c2ccc(Br)cc2)cs1` it is 47.8% (active).
`O=C(Nc1ccc(C(=O)N2CCOCC2)cc1)Nc1cccc(C(F)(F)F)c1`: the inhibition is 49.8% (active).
The figure for `Cc1ccc(C(=O)N/C(=C/c2ccc(-c3cccc([N+](=O)[O-])c3)o2)C(=O)NCCCN(C)C)cc1` is 44.1% (active); for `O=[N+]([O-])c1ccccc1S(=O)(=O)Nc1cccc2cccnc12` it is 56.4% (active); for `Cc1cc(C(=O)COC(=O)CNC(=O)c2ccc(F)cc2)c(C)n1Cc1ccco1` it is 98.9% (active).
The figure for `COc1ccc2sc(-c3ccc(S(C)(=O)=O)cc3)c(C#Cc3cncn3C)c2c1` is 44.8% (active); for `Brc1ccc2ncnc(NCc3cccnc3)c2c1` it is 26.8%; for `COc1cccc2cc(C(N)=O)/c(=N\NC(=O)c3ccccc3)oc12` it is 137% (active).
For the compound `COc1ccc(C(C(=O)NC2CCCCC2)N(C(=O)CCl)c2ccccc2Cl)cc1` (configuration not stated), the inhibition was 78.5% (active).
The figure for `O=C(CCCN1C(=O)/C(=C/c2ccco2)SC1=S)Nc1ccccc1` is 50% (active); for `CN(c1ccc2nc3ccccc3c(=O)n2n1)C1CCCCC1` it is 27.7%; for `C=C(C)C(=O)O[C@H]1C/C(C)=C\C(=O)/C=C(\C)[C@H](O)[C@@H]2OC(=O)C(=C)[C@@H]21` it is 51.4% (active).
Turning to `COc1cccc(/C=N/Nc2cc(C)nc(-c3ccccc3O)n2)c1O`, the inhibition is 55.6% (active).
On to `CC1(C)CC(N2CCN(C(c3ccccc3)c3ccccc3)CC2)=CC(=[N+]2CCCCC2)C1`, for which the inhibition was 55.6% (active).
The figure for `Cc1cccc2sc(N(CCCN(C)C)C(=O)CCS(=O)(=O)c3ccccc3)nc12` is 14.4%.
The figure for `CSc1nc(N(C)NC(=O)c2cccc(C)c2)c2ccccc2n1` is 135% (active); for `CCOc1cc(C(=O)N2CCc3cc(OC)c(OC)cc3C2)ccc1OC(F)F` it is 86.4% (active).
The figure for `O=[N+]([O-])/C=C/c1ccc2c(ccn2Cc2ccccc2)c1` is 49% (active); for `CCc1ccc2c(c1)C1(NN=C(c3ccccc3)S1)C(=O)N2` (configuration not stated) it is 40.3% (active); for `Cc1ccc(OCCOCCOc2ccc(Br)cc2/C=N\NC(=O)c2ccncc2)cc1` it is 45.5% (active).
For `Cc1ccc(C)c(N2CCN(C(=O)CCCCCn3c(=S)[nH]c4ccc(N5CCOCC5)cc4c3=O)CC2)c1`, the inhibition is 60.1% (active).
The figure for `Cn1cc([N+](=O)[O-])c(C(=O)Nc2cnn(Cc3ccc(F)cc3)c2)n1` is 74.9% (active).
As to `C[C@@H](NC(=O)OC(C)(C)C)c1nnc(S(=O)(=O)Cc2ccccc2)o1`, the inhibition was 24.9%.
Take `COc1ccccc1N1CCN(C(=O)c2cc(=O)c3cc(C)cc(C)c3o2)CC1`: the inhibition is 101% (active).
The figure for `COc1ccc(CNc2nc(NCc3ccc(OC)cc3)c3ncn(C4CCCC4)c3n2)cc1` is 73% (active).
For the compound `Cc1ccsc1C(=O)OCC(=O)c1cc(C)n(CC2CCCO2)c1C` (configuration not stated), the inhibition was 28.9%.
For the compound `COc1ccc(CS(=O)/C(Cl)=C(/Cl)C(=O)Nc2ccc(OC)nc2)cc1` (configuration not stated), the inhibition was -0.43%.
`CCOc1cc(N2CCOCC2)c(OCC)cc1NC(=O)COc1cccc2cccnc12`: the inhibition was 39.6% (active).
Take `Cc1c(Cl)c([N+](=O)[O-])nn1Cc1ccc(C(=O)N/N=C\c2cc(Cl)ccc2O)o1`: the inhibition was 32.4%.
For `O=C(NCC1CCCO1)c1cc2c([nH]c3ccccc32)c(-c2ccc(F)cc2)n1` (configuration not stated), the inhibition was 74.8% (active).
In the case of `COc1ccc(NC(=O)/C(Cl)=C(/Cl)S(=O)Cc2ccc(C)cc2)cn1` (configuration not stated), the inhibition was 0.18%.
On to `COc1ccc(-c2cc(C(=O)N(C)Cc3ccc(OC)c(OC)c3OC)c3ccccc3n2)cc1OC`, for which the inhibition was 97.7% (active).
As for `CN(C)c1ccnc2sc3c(=O)n(Cc4ccccc4)cnc3c12`, the figure is 15.1%.
As for `c1ccc2c(c1)CSc1sccc1C2=C1CCNCC1`, the figure is 44.8% (active); as for `NC(N)=Nc1nc(-c2ccccc2)c2cc(Cl)ccc2n1`, 53.4% (active).
Regarding `COc1cccc(/C=N/NC(=O)c2[nH]nc3c2CCc2ccccc2-3)c1O`, the inhibition was 27%.
The figure for `CCN1C(=O)/C(=C\N2CCN(c3cccc(Cl)c3)CC2)SC1=S` is 72.2% (active); for `Cc1ccnc(NC(=O)C2CCN(S(=O)(=O)c3c(C)c(C)cc(C)c3C)CC2)c1` it is 46% (active).
The figure for `COc1ccc(-c2cc(C(F)(F)F)nc(S(C)(=O)=O)n2)cc1OC` is 24.3%; for `CN(NC(=O)c1ccccc1F)c1nc(C(F)(F)F)nc2ccccc12` it is 63.5% (active).
On to `O=C(NC(Nc1nc2ccc([N+](=O)[O-])cc2s1)(C(F)(F)F)C(F)(F)F)c1ccccc1`, for which the inhibition was 8.11%.
Take `COc1ccc2c(c1OC)C(=O)OC2Nc1nc(-c2ccccc2)cs1` (configuration not stated): the inhibition was 51.2% (active).
The figure for `Cc1nc2ccccc2nc1N/N=C/c1ccc(O)cc1O` is 46.2% (active).
With `CC(NC(=O)Nc1ccccc1)C(c1cccs1)N1CCN(c2ccccc2)CC1` (configuration not stated), the inhibition was 58% (active).
As to `Cc1[nH]c(=O)c(C(=O)/C=C/c2ccccc2)c2c1CCCC2`, the inhibition is 53.3% (active).
The figure for `Cc1ccc(N(Cc2cc(=O)[nH]c3ccccc23)C(=O)CCl)cc1` is 25.3%.
The figure for `COC(=O)Cc1[nH]n(-c2nc3ccccc3s2)c(=O)c1C(C)=Nc1ccc(OC)cc1` is 26.2%; for `N=c1c2c(-c3ccccc3)c(-c3ccccc3)n(Cc3ccccc3)c2ncn1CCCO` it is 62% (active).
On to `O=C1/C(=C/c2ccc(F)cc2)SC(=S)N1CCCC(=O)N1CCCCC1CCO` (configuration not stated), for which the inhibition was 23.7%.
The figure for `O=C1N/C(=C/c2cccn2-c2ccccc2)C(=O)N1c1cccc(Cl)c1` is 126% (active).
As to `COc1ccc(N=Cc2c(O)[nH]c3ccccc23)cc1OC`, the inhibition was 65.3% (active).
As for `CCOC(=O)/C(=C\c1ccc([N+](=O)[O-])cc1)C(=O)c1cc(C(C)=O)c(Nc2ccccc2)s1`, the figure is 50.6% (active); as for `CC(C)(C)CC(C)(C)NCC(O)COCCOc1ccc(Br)cc1` (configuration not stated), 62.6% (active).
The figure for `COc1ccc(Cc2nnc(N/N=C/c3ccccc3O)[nH]c2=O)cc1OC` is 38.6% (active).
As for `Cc1ccc2occ(/C=N/NC(=O)c3ccccc3C)c(=O)c2c1`, the figure is 34.4%; as for `COc1ccc(/C=C/C(=O)c2ccc(NS(=O)(=O)c3ccc(C)cc3)cc2)cc1O`, 65.2% (active).
On to `COc1cc(/C=N/NC(=O)Nc2ccccc2)ccc1OCCOc1ccccc1C`, for which the inhibition was 62.6% (active).
Consider `CCOC(=O)/C=C/C(=O)OCC(=O)NC(c1ccccc1)c1ccccc1`, for which the inhibition is 56.8% (active).
The figure for `O=C(COc1ccccc1F)Nc1nc(-c2ccccn2)cs1` is 47.2% (active).
As for `O=C(/C=C/c1ccc(Cl)c([N+](=O)[O-])c1)c1ccc(O)cc1`, the figure is 59.3% (active); as for `CCCCC(O)(CCCC)C(=O)NN(C(=O)CCl)c1ccccc1`, 34%.
